Reference: PubChem BioAssay
For part of these data: Measured potencies and affinities stand elsewhere. Calls of active or inactive are those of the source. Unless noted, how the calls were made is not given here.

What was measured:
[1] = antimalarial activity against Dd2 strain (AID 2302;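 active means growth inhibition above 50% at the single 2 µM test dose, taken to imply half-maximal potency below 2 µM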;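 further: 0% = DMSO untreated growth and 100% = chloroquine plus artemisinin killed control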); conditions: P. falciparum Dd2 in RBCs, LDH growth readout, 72 h; at 2 µM; stronger effect = higher value
[2] = HepG2 cytotoxicity, primary screen, cytotoxicity control for P. falciparum antimalarial project, cell-based, ATP luminescence (AID 2303;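 active means inhibition above 50%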;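 further: 0% = DMSO wells and 100% = digitonin-killed cells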); conditions: HepG2 viability, 24-48 h, at 10 µM, stronger effect = higher value
[3] = target: L-lactate dehydrogenase (Plasmodium falciparum (isolate CDC / Honduras)) (UniProt Q27743); test: PfLDH activity inhibition – cell lysate, 3D7 strain, counter-screen for P. falciparum growth inhibition project (AID 2304);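 further: 0% = vehicle and 100% = reference inhibitor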; conditions: P. falciparum 3D7 crude extract, LDH APAD/NBT absorbance; at 2 µM; stronger effect = higher value
[4] = inhibition of 3D7 malaria parasite growth – strain 3D7 (AID 2306);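 further: 0% = DMSO wells and 100% = chloroquine plus artemisinin control wells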; conditions: P. falciparum 3D7 erythrocytic growth, LDH absorbance, 72 h; at 2 µM; stronger effect = higher value
[5] = target: Calcium-dependent protein kinase 1 (Plasmodium falciparum (isolate 3D7)) (UniProt P62344); test: PfCDPK1 kinase inhibitors, biochemical, TCAMS library (AID 1159585; cut-off not given, nearly all actives have IC50 up to about 0.98 µM;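 further: inhibitors leave more ATP so luminescence rises with inhibition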); conditions: recombinant PfCDPK1, Kinase-Glo ATP depletion luminescence
[6] = target: Plasmodium falciparum protein kinase 6 (PK6, PF3D7_1337100) (UniProt Q8IDW1); test: PfPK6 kinase inhibitors, biochemical, TCAMS library (AID 1159586); conditions: recombinant PfPK6, Kinase-Glo ATP depletion luminescence
[7] = target: Protein kinase 7 (PK7), Plasmodium falciparum 3D7 (PF3D7_0213400) (UniProt Q7YTF7); test: inhibition of Plasmodium PK7 catalytic activity – biochemical, TCAMS antimalarial set, Kinase-Glo luminescence (AID 1159587); conditions: recombinant PfPK7, Kinase-Glo ATP depletion luminescence
[8] = target: Calcium-dependent protein kinase 4 (Plasmodium falciparum (isolate 3D7)) (UniProt Q8IBS5); test: PfCDPK4 kinase inhibitors, biochemical, TCAMS library (AID 1159588; cut-off not given, nearly all actives have IC50 up to about 0.91 µM); conditions: recombinant PfCDPK4, Kinase-Glo ATP depletion luminescence
Sequence of Calcium-dependent protein kinase 4 (Plasmodium falciparum (isolate 3D7)) (Q8IBS5 whole entry, looked up): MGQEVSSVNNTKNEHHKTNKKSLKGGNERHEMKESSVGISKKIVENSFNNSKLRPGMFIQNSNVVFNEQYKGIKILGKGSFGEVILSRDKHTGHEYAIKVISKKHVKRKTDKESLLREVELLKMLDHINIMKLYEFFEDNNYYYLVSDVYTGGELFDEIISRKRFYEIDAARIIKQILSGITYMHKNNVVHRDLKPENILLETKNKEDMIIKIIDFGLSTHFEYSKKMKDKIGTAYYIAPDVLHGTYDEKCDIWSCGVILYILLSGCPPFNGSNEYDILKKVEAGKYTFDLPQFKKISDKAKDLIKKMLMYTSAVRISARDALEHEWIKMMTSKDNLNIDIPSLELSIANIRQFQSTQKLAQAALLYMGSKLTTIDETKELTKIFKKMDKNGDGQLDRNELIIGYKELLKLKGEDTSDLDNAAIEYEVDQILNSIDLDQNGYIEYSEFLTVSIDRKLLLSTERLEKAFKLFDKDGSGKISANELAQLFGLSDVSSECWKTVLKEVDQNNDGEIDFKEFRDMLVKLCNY

Sequence of L-lactate dehydrogenase (Plasmodium falciparum (isolate CDC / Honduras)) (Q27743 whole entry, looked up): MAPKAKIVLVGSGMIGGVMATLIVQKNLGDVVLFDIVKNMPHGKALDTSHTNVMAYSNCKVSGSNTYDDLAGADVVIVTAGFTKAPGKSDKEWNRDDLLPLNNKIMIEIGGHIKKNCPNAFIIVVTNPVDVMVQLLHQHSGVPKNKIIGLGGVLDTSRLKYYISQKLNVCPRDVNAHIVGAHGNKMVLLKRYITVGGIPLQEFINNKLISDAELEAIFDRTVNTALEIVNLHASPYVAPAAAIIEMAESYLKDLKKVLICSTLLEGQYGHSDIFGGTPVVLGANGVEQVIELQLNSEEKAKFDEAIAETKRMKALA
Sequence of Protein kinase 7 (PK7), Plasmodium falciparum 3D7 (PF3D7_0213400) (Q7YTF7 1-343): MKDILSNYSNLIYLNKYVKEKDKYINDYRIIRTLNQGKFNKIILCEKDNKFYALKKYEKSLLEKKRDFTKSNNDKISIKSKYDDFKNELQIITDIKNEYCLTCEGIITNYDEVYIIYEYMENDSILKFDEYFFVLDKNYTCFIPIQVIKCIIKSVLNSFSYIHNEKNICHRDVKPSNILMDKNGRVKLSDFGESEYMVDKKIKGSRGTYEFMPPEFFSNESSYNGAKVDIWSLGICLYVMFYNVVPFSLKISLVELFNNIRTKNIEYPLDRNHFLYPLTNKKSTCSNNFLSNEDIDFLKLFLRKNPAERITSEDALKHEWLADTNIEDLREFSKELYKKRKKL
Sequence of Plasmodium falciparum protein kinase 6 (PK6, PF3D7_1337100) (Q8IDW1 1-305): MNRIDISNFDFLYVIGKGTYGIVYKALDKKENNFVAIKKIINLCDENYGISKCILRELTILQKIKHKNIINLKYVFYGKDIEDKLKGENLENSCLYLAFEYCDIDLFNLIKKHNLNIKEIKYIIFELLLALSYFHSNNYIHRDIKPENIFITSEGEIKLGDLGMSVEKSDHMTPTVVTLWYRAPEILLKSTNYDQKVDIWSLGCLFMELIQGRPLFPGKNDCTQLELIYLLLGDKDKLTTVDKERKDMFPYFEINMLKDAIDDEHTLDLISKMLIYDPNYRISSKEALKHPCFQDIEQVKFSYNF
Sequence of Calcium-dependent protein kinase 1 (Plasmodium falciparum (isolate 3D7)) (P62344 whole entry, looked up): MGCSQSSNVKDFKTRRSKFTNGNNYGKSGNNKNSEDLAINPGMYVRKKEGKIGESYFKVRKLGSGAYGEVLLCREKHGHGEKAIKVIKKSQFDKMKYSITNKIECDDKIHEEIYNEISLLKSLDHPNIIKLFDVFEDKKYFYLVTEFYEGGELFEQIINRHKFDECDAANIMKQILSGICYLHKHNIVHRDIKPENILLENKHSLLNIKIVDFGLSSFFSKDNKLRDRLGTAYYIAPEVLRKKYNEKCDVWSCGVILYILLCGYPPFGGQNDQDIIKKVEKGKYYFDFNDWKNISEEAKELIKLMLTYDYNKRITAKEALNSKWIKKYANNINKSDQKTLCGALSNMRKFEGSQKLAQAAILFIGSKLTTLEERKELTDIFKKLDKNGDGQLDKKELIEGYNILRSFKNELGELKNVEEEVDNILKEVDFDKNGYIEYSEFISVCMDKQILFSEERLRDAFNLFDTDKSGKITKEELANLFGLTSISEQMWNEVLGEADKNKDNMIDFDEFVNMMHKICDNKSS

O[C@@H](c1cccc(OCc2ccccc2)c1)[C@@H]1CN(CCc2ccccc2)CC[C@@]1(O)c1ccccc1
active: growth inhibition [1] 98% | growth inhibition [4] 98%
inactive: inhibition [2] 7% | inhibition [3] -4% | outcome [5] | outcome [6] | outcome [7] | outcome [8]

COc1ccc(-c2nc(NC(=O)CS(=O)(=O)c3ccc(OC)cc3)sc2C)cc1
active: growth inhibition [1] 89% | growth inhibition [4] 95%
inactive: inhibition [2] 6% | inhibition [3] -2% | outcome [5] | outcome [6] | outcome [7] | outcome [8]

O=S(=O)(c1cccc2cccnc12)N1CCN(C2CCCCC2)CC1
active: growth inhibition [4] 96%
inactive: growth inhibition [1] 10% | inhibition [2] 15% | inhibition [3] 1% | outcome [5] | outcome [6] | outcome [7] | outcome [8]

O=C(c1ccc(Cl)cc1)C1CCCN(C2CCN(CCc3ccccc3)CC2)C1 (configuration not stated)
active: growth inhibition [1] 51% | growth inhibition [4] 96%
inactive: inhibition [2] 37% | inhibition [3] 1% | outcome [5] | outcome [6] | outcome [7] | outcome [8]

CC[C@H](N=C(Nc1ccc(C#N)cc1O)Nc1cccc(Cl)c1Cl)c1ccccc1
inactive: inhibition [2] -2% | inhibition [3] -1% | outcome [5] | outcome [6] | outcome [7] | outcome [8]
active: growth inhibition [1] 71% | growth inhibition [4] 91%

COC(=O)c1cccc(CNCc2ccc(-c3ccc(-c4nc5ccc(F)cc5[nH]4)cc3)cc2)c1
active: growth inhibition [1] 95% | growth inhibition [4] 100%
inactive: inhibition [2] 8% | inhibition [3] 2% | outcome [5] | outcome [6] | outcome [7] | outcome [8]

COc1ccc(-c2ccnc(-c3cccc(-c4ccccn4)n3)c2)cc1
inactive: inhibition [2] 44% | inhibition [3] -1% | outcome [5] | outcome [6] | outcome [7] | outcome [8]
active: growth inhibition [1] 84% | growth inhibition [4] 97%

Cc1ccc(S(=O)Cc2ccc(Cl)cc2)cc1 (configuration not stated)
inactive: growth inhibition [1] 5% | inhibition [2] 8% | inhibition [3] -2% | outcome [5] | outcome [6] | outcome [7] | outcome [8]
active: growth inhibition [4] 98%

CN(C)c1ccc(CN2CCC(NC(=O)c3ccc(-c4ccc(N(C)C)cc4)s3)CC2)cc1
inactive: growth inhibition [1] 21% | inhibition [2] 24% | inhibition [3] -2% | outcome [5] | outcome [6] | outcome [7] | outcome [8]
active: growth inhibition [4] 93%

CCCc1cc(OC)c(C[C@H]2c3cc(O)c(Cl)cc3CCN2C)cc1OC
inactive: inhibition [2] -3% | inhibition [3] -6% | outcome [5] | outcome [6] | outcome [7] | outcome [8]
active: growth inhibition [1] 98% | growth inhibition [4] 97%

CC(=O)Nc1nc(N)c2c(ccc3c2ccn3CC(C)C)n1
inactive: inhibition [3] -3% | outcome [5] | outcome [6] | outcome [7] | outcome [8]
active: growth inhibition [1] 78% | inhibition [2] 66% | growth inhibition [4] 94%

Cc1nc(Nc2cc(Cl)ccc2O)nc(Nc2cc(Cl)ccc2O)c1[N+](=O)[O-]
inactive: inhibition [2] -4% | inhibition [3] 3% | outcome [5] | outcome [6] | outcome [7] | outcome [8]
active: growth inhibition [1] 83% | growth inhibition [4] 98%

CN1CCN(c2ccnc3cc4c(cc23)N(Cc2ccccc2)CC4)CC1
inactive: growth inhibition [1] 27% | inhibition [2] -2% | inhibition [3] -3% | outcome [5] | outcome [6] | outcome [7] | outcome [8]
active: growth inhibition [4] 94%

CN1CCC(NCCS(=O)(=O)c2cccc(Nc3ccc(-c4cccc(F)c4)cn3)c2)CC1
inactive: growth inhibition [1] -3% | inhibition [2] 27% | inhibition [3] 5% | outcome [5] | outcome [6] | outcome [7] | outcome [8]
active: growth inhibition [4] 99%

Cc1cc(N2CCCC2)nc(Nc2ccc(NC(=O)c3ccc(Br)o3)cc2)n1
inactive: inhibition [2] 17% | inhibition [3] 0% | outcome [5] | outcome [6] | outcome [7] | outcome [8]
active: growth inhibition [1] 57% | growth inhibition [4] 99%

CCNc1cc(C(=O)N[C@@H](Cc2ccccc2)[C@H](O)CNC2CCSCC2)cc(N2CCCC2=O)c1
active: growth inhibition [1] 98% | growth inhibition [4] 99%
inactive: inhibition [2] 0% | inhibition [3] -1% | outcome [5] | outcome [6] | outcome [7] | outcome [8]

COc1ccc(-c2cc(C(=O)N[C@@H](CC3CCCCC3)C(=O)NC3CCCc4ccccc43)ccc2O)cc1 (some centres not stated)
inactive: inhibition [2] 7% | inhibition [3] -1% | outcome [5] | outcome [6] | outcome [7] | outcome [8]
active: growth inhibition [1] 97% | growth inhibition [4] 98%

O=C(/C=C/c1ccc(Cl)c(Cl)c1)N1CCC(CNCc2cccc3cc[nH]c23)CC1
active: growth inhibition [4] 85%
inactive: growth inhibition [1] 14% | inhibition [2] 1% | inhibition [3] -2% | outcome [5] | outcome [6] | outcome [7] | outcome [8]

CCOc1cc(C)ccc1NC1CCN(CCCCNC(=O)c2ccc(NC(=O)c3ccc(Cl)cc3)cc2)CC1
active: growth inhibition [1] 70% | growth inhibition [4] 101%
inactive: inhibition [2] 17% | inhibition [3] -2% | outcome [5] | outcome [6] | outcome [7] | outcome [8]

COc1cc(CNC[C@@H](O)[C@H](Cc2ccccc2)NC(=O)c2cc(OC(C)C)cc(N3CCCS3(=O)=O)c2)cc(OC)c1
active: growth inhibition [1] 72% | growth inhibition [4] 97%
inactive: inhibition [2] -1% | inhibition [3] 0% | outcome [5] | outcome [6] | outcome [7] | outcome [8]

CC(CCc1ccccc1)NCC(O)c1ccc2c3c(cccc13)S(=O)(=O)N2C (configuration not stated)
active: growth inhibition [1] 99% | growth inhibition [4] 99%
inactive: inhibition [2] 16% | inhibition [3] 3% | outcome [5] | outcome [6] | outcome [7] | outcome [8]

Cc1c(S(=O)(=O)Nc2ccc3ccn(CCN(C)C)c3c2)sc2ccc(Cl)cc12
active: growth inhibition [1] 94% | growth inhibition [4] 98%
inactive: inhibition [2] 15% | inhibition [3] 0% | outcome [5] | outcome [6] | outcome [7] | outcome [8]

Cc1cc(N(C)C)nc(Nc2ccc(NC(=O)c3cccc(F)c3)cc2)n1
active: growth inhibition [1] 62% | growth inhibition [4] 100%
inactive: inhibition [2] -8% | inhibition [3] 4% | outcome [5] | outcome [6] | outcome [7] | outcome [8]

CO/C(=C\C=C\c1cc2cc(Cl)c(Cl)cc2[nH]1)C(=O)NC1C[C@H]2CC[C@@H](C1)N2C (some centres not stated)
inactive: growth inhibition [1] 23% | inhibition [2] 46% | inhibition [3] -4% | outcome [5] | outcome [6] | outcome [7] | outcome [8]
active: growth inhibition [4] 88%
